A selection: hits, their analogues and other compounds. The true share with any hit is near 3.3%.
TbPYK inhibitor = T. brucei pyruvate kinase inhibition; Potency, µM (titrated, usually from 76.8 µM), hits mostly inhibitors; Q57TT1; AID 624173; 410,000 compounds, 0.12% hits; TbPYK enzyme, Kinase-Glo Plus ATP luminescence, 45 min; further: nearly all actives have a fitted effect of over 50% in size
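TbPYK + substrate in 50 mM TEA pH 7.2, 100 mM KCl, 10 mM MgCl2, 0.05% BSA, 0.01% Tween-20; cpd pinned; ADP 130 uM final; 45 min RT; Kinase-Glo Plus 10 min; luminescence endpoint.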
RE007 growth inh = less growth of the S. pombe RE007 Vpr strain | S. pombe RE007 Vpr strain, BacTiter-Glo ATP luminescence, 24 h | Potency, µM (top dose mostly 92.2 µM), actives largely listed as inhibitors | 360,000 compounds, 0.21% hits; active means well fitted falling curve with a large enough effect; inconclusive means small, poorly fitted or top-dose-only effect; inactive means no such curve, though single readings can be large or run the other way; further: nearly all actives have a fitted effect of over 50% in size
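Fission yeast RE007 carrying one integrated HIV-1 vpr copy, seeded at OD 0.01 in PMG+AL medium with 23 nL pinned compound. Grown 24 h at 30 degrees; viability read by BacTiter-Glo luminescence after 5 min.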
FBPA Giardia inh = Giardia lamblia aldolase inhibition | A8B2U2 | purified Giardia FBPA | Potency, µM (doses to about 59.6 µM), hits mostly inhibitors | 290,000 compounds, 0.71% hits | AID 2451; further: nearly all actives have a fitted effect of over 55% in size
Target sequence (A8B2U2 whole entry, looked up): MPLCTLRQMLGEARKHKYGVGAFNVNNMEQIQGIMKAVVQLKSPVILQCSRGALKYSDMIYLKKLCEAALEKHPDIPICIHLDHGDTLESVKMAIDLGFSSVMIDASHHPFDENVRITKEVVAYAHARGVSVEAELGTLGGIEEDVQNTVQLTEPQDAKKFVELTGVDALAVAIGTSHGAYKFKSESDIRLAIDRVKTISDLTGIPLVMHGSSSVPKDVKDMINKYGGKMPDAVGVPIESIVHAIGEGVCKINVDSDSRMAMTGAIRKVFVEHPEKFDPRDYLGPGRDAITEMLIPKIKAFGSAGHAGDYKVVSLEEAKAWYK
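Giardia FBPA (40 nM reagent) was preincubated 10 min at RT with compound (up to 57.5 uM final), then substrate plus GAPDH/TPI/NAD/arsenate coupling system with diaphorase/resazurin was added; resorufin fluorescence (525/598 nm) was read after 20 min.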
LmPK inhibitor = LmPK (Leishmania mexicana) enzyme inhibition. Potency, µM (titrated, usually from 57.5 µM), most hits filed as inhibitors. AID 1721. purified LmPK, Kinase-Glo ATP luminescence, 1 h. 290,000 compounds, 0.37% hits
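qHTS format; LmPK 0.1 nM; substrates PEP 0.5 mM and ADP 0.1 mM. One-hour room-temperature incubation, then coupled luciferase luminescence; 0.5 nM enzyme wells mark activation.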
Sm TGR block = inhibitors of Schistosoma mansoni thioredoxin glutathione reductase; purified TGR, DTNB reduction, TNB absorbance 405 nm; Q962Y6; 360,000 compounds, 3% hits; Potency, µM (series often up to 114 µM), actives largely listed as inhibitors; further: nearly all actives have a fitted effect of over 60% in size
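Kinetic colorimetric format: TGR-catalysed, NADPH-driven DTNB reduction monitored via TNB absorbance. Enzyme dispensed at 20 nM; compound exposure 15 min at room temperature before reaction start.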
A number is an active result; - = inactive; ? = inconclusive; . = no result given. Unless noted, the call rests on the fitted dose curve; in most records, active means well fitted curve in the direction sought with a large enough effect; inconclusive means small, poorly fitted or top-dose-only effect, or another doubt; inactive means no such curve, though single readings can be large; an effect the other way counts as inactive or inconclusive.

SMILES | TbPYK inhibitor | RE007 growth inh | FBPA Giardia inh | LmPK inhibitor | Sm TGR block
COc1ccc(CNc2cccc3[nH]c(C(F)(F)F)nc23)cc1 | - | - | - | - | 32µM
Cc1cccc(N2C(=S)NC3c4ccccc4OC2(C)C3C(=O)N(C)C)c1 (stereo unspecified) | - | - | - | - | -
Nc1nc(N2CCN(C(=O)c3ccco3)CC2)nc2ccc(Br)cc12 | - | - | - | - | 45µM
c1ccc(C2[C@H]3CN(CC4CCCCC4)[C@H](c4ccccc4)C34CC2(c2ccccc2)C4)cc1 (stereo partly specified) | - | - | - | - | -
O=c1c(Cl)c(Cl)cnn1Cc1ccccc1Cl | - | - | - | - | 13µM
Nc1ccc2ccc3cccc[n+]3c2c1 | - | - | - | - | 32µM
O=C(CCl)Nc1cc(-c2ccccc2)nn1-c1ccccc1 | - | - | - | - | 13µM
CCOC(=O)C1=C(Cc2ccc(Cl)cc2)C(=O)c2ccccc2C1=O | ? | 35µM | 2.5µM | ? | 3.5µM
COc1cccc(N2CCN(C3CC(=O)N(c4cccc(Cl)c4)C3=O)CC2)c1 (stereo unspecified) | - | ? | - | - | 45µM
CC(=O)Nc1sc(C)c(C)c1C(=O)OCC(=O)NCc1ccc(F)cc1 | - | - | . | . | -
O=C1CCCCCN1Sc1ccccc1 | - | 13µM | - | - | -
COc1ccc(NC(=S)NC(NC(=O)c2ccccc2Cl)C(Cl)(Cl)Cl)c([N+](=O)[O-])c1 (stereo unspecified) | - | - | - | - | -
O=C(CN1C(=O)COc2ccccc21)N1CCCC1 | - | - | - | - | -
CCOC(=O)Cc1ccc2sc(-c3ccccc3)nc2c1 | ? | ? | - | 16µM | -
CC1CCCN(C(=O)CSCC(=O)N=c2sc3ccccc3n2C)C1 (stereo unspecified) | - | - | - | - | -
COc1ccc(-c2nc(CS(=O)CC(=O)NC3CCCC3)c(C)o2)cc1OC (stereo unspecified) | - | - | . | - | 20µM
CCOC(=O)c1sc2nc(CN3CCCCC3)nc(Cl)c2c1C | - | - | - | - | -
Cc1ccc(NCc2nnc(SCC(=O)NCc3ccco3)n2CC2CCCO2)cc1Cl (stereo unspecified) | - | - | - | - | 50µM
O=C1OC(Nc2nc(-c3ccc(F)cc3)cs2)c2ccccc21 (stereo unspecified) | - | - | - | - | 4µM
FC(F)(F)C1=Nc2cccc3cccc(c23)N1 | - | - | . | . | 17.8µM
COc1ccc(-c2cc(CNC(C)=O)on2)cc1 | - | - | - | - | -
O=C(O)c1ccc(N/N=C/c2ccc(C(F)(F)F)cc2)cc1 | - | 35µM | - | - | -
CCOc1ccc(N2C(=O)CC(N3CCN(c4ccc([N+](=O)[O-])cc4)CC3)C2=O)cc1 (stereo unspecified) | - | - | - | - | 10µM
COc1ccc(C2=CC3=C(Br)C(=O)C(C)(O)C(=O)C3=CO2)cc1 (stereo unspecified) | - | ? | - | ? | 8.9µM
O=C(O)CCSC1CC(=O)N(c2ccccc2)C1=O (stereo unspecified) | - | - | - | - | ?
SMILES | TbPYK inhibitor | RE007 growth inh | FBPA Giardia inh | LmPK inhibitor | Sm TGR block
Cc1ccc(NC(=O)c2cc(N3C(=O)C=CC3=O)ccc2N2CCOCC2)cc1Cl | - | 7.9µM | - | - | 0.71µM
CCc1cc(C(=O)c2ccc(OC)cc2)c(N)s1 | - | - | - | - | -
Cc1cc2c(C(C)C)c(O)c(O)c(C=O)c2c(O)c1-c1c(C)cc2c(C(C)C)c(O)c(O)c(C=O)c2c1O | - | . | ? | - | 50µM
COc1ccc(NC(=O)c2sc3nc(N4CCOCC4)c4c(c3c2N)CCCC4)cc1 | - | - | . | . | .
O=C(c1ccc(CS(=O)(=O)c2ccc(Br)cc2)o1)N1CCCCCC1 | - | - | - | - | 35µM
COc1ccc(C/C(N)=N/OC(=O)c2cccs2)cc1 | - | - | - | - | -
CCOC(=O)C1=C(C)N=C2c3ccccc3C(=O)C2C1c1ccc(Cl)cc1 (stereo unspecified) | - | - | - | - | -
O=C(N/N=C/c1cccc2ccccc12)c1cccs1 | - | - | - | - | -
CC(C)CN(CC(C)C)C(=S)NC1CCCCC1 | - | - | - | - | -
CC(C)c1nnc(NC(=O)Cn2nc(-c3ccc4c(c3)OCCO4)ccc2=O)s1 | - | - | - | - | -
COC(=O)c1c(NC(=O)c2nc(SC)ncc2Cl)sc2c1CCCC2 | - | . | . | . | -
NC(=O)NC(=O)CC1S/C(=N/N=C/c2ccccc2)NC1=O (stereo unspecified) | - | - | - | - | -
Cc1cc(C)nc(SCC(=O)n2c3c(c4ccccc42)CCCC3)n1 | - | - | - | - | -
Cc1sc2nc(CN3CCCC3)nc(NCc3ccncc3)c2c1C | - | - | - | - | 40µM
Cc1ccc(Cn2ncc(Cl)c(Cl)c2=O)cc1 | - | - | - | - | 3.5µM
O=C1CC(N2CCSCC2)C(=O)N1c1cccc(Cl)c1 (stereo unspecified) | - | ? | - | - | 28µM
COc1ccc2c(c1OC)C(=O)N(c1cccc(C)c1)C2 | - | - | - | 14µM | -
COc1ccccc1-c1n[nH]c(=S)n1Cc1ccccc1 | ? | - | - | - | -
Cn1c(SCC(=O)c2ccccc2)nnc1-c1cccnc1 | - | - | - | - | -
COc1ccc(S(=O)(=O)N2CCN(S(=O)(=O)c3ccc(OC)cc3)CC2)cc1 | . | . | . | . | -
O=C(O)c1ccc(N/N=C/c2ccc3c(c2)OCO3)cc1 | ? | ? | - | 10µM | -
O=C(c1ccco1)N1CCN(C(=O)c2ccc(CS(=O)c3ccc(Cl)cc3)o2)CC1 (stereo unspecified) | - | - | . | - | 40µM
CCc1nnc2n1N=C(c1ccccc1)CS2 | - | - | - | - | 45µM
Cc1ccc2c(c1)Oc1ccc(NC(=O)CCl)cc1C(=O)N2 | - | - | - | - | 11µM
CCCCn1c(N)c(N(CCOC)C(=O)CN2c3ccccc3CC2C)c(=O)[nH]c1=O (stereo unspecified) | - | - | - | - | ?
SMILES | TbPYK inhibitor | RE007 growth inh | FBPA Giardia inh | LmPK inhibitor | Sm TGR block
CCC1=C(OC(=O)N(CC)CC)N2C(=O)OC(=NCCc3c[nH]c4ccccc34)[C@]2(Cc2ccccc2)[C@H]2C1=CC[C@H]1C(=O)N(c3ccccc3)C(=O)[C@H]12 | - | - | - | - | -
NCCSC1CC(=O)N(c2ccc(F)cc2)C1=O (stereo unspecified) | - | - | ? | - | ?
O=S(=O)(Nc1ccc(S(=O)(=O)N2CCCCC2)cc1)c1ccc(Br)s1 | - | - | - | - | 6.3µM
Cc1ccc(-c2noc(C3CCCN(C(=O)c4ccccc4)C3)n2)o1 (stereo unspecified) | - | - | - | - | 56µM
COc1ccc(N2C(=O)CC(N3CCC(O)(c4ccc(Cl)cc4)CC3)C2=O)cc1 (stereo unspecified) | - | ? | - | - | 50µM
Cn1c(SCC(=O)NCc2ccco2)nnc1C1CC1 | - | - | . | . | .

High-throughput results from PubChem.
